Screening results as filed in PubChem BioAssay.
In the library only some 3.8% were active in any assay of this set; here they are far more common.
ATXN2 expr inh: reduces ATXN2 reporter expression in HEK-293 cells; HEK-293 ATXN2-luciferase reporter, luminescence, 24 h; AID 1745845; Potency, µM (titrated, usually from 57 µM), inactives show top-dose activity change, negative = inhibition, actives largely listed as inhibitors; actives 0.72% (n = 360,000); also: % is scaled to controls: 0 for no effect and ±100 for the full control effect; nearly all actives have a fitted effect of over 55% in size
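ATXN2-luciferase reporter cells (luciferase flanked by upstream and downstream ATXN2 gene portions) were treated 24 h at 37 °C with compounds at up to 57 uM. SteadyGlo luminescence gave expression; GF-AFC fluorescence gave viability.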
HT1080NT lethal: kills 2HG-producing HT-1080-NT fibrosarcoma cells; HT-1080-NT fibrosarcoma viability, CellTiter-Glo ATP luminescence, 48 h; Potency, µM (doses to about 46.1 µM), inactives show at the highest dose activity, negative = less viability, actives largely listed as cytotoxic; actives 1.6% (n = 360,000); AID 686970;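 also: NT is the 2HG producing partner of a matched IDH1 knockdown line; 0% = DMSO-treated cells and -100% = media-only wells without cells; nearly all actives have a fitted effect of over 55% in size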
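Read-out is CellTiter-Glo luminescence after 10 minutes at room temperature, following 48 hours' compound treatment of HT-1080-NT cells (750 cells/well, RPMI, 5% FBS, 37 degrees C).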
HT1080 IDH1KD tx: toxicity to HT-1080 IDH1 knockdown cells (counter line); actives 2% (n = 360,000); AID 686971; HT-1080 IDH1 knockdown viability, ATP luminescence, 48 h; Potency, µM (series often up to 46.1 µM), inactives show at the highest dose activity, negative = toxicity, actives largely listed as cytotoxic;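 also: 0% = DMSO wells and -100% = cell-free medium wells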
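HT-1080-IDH1KD cells (IDH1 knocked down), 750/well in RPMI with 5% FBS, treated with compound 48 h at 37 degrees C. Viability by CellTiter-Glo luminescence, normalised to DMSO and no-cell wells; concentration-response curves classed.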
S2 tox: reduces viability in counter-screen for ATXN expression inhibitors | Potency, µM (series often up to 56.7 µM), most hits filed as cytotoxic | S2 cells (HEK-293 line with an ATXN2-luciferase reporter) viability, CellTiter-Fluor protease fluorescence, 24 h | actives 0.49% (n = 400,000); also: nearly all actives have a fitted effect of over 40% in size
TGFb inhibitor: inhibitors of TGF-b signaling | HepG2 CAGA-GFP TGF-b/SMAD3 reporter, GFP fluorescence, 18 h; TGF-beta stimulated, 500 pg/mL final | Potency, µM (titrated, usually from 46.1 µM), inactives show at the top dose activity, negative = inhibition, hits mostly inhibitors | actives 1.2% (n = 410,000) | AID 588855; also: % is scaled to controls: 0 for no effect and ±100 for the full control effect; nearly all actives have a fitted effect of over 65% in size
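Cell-based qHTS in HEPG2 carrying a CAGA-GFP Smad reporter; compounds added before 500 pg/mL final TGF-beta, 18 h incubation at 37 degrees C, GFP fluorescence quantified per cell by imaging cytometry.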
HepG2 tox-1: HepG2 cytotoxicity, counter-screen for TGF-b inhibitors; HepG2 CAGA-GFP viability, ATP luminescence, 18 h; Potency, µM (top dose mostly 46.1 µM), for the others: at the top dose activity change, negative = cytotoxicity, actives largely listed as cytotoxic; actives 0.76% (n = 410,000)
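CellTiter-Glo luminescence gave cytotoxicity after 18 hours at 37 degrees C. The cells were HepG2 CAGA-GFP in 1% FBS DMEM, stimulated with 500 pg/mL TGF-beta after compound addition. %Activity was normalised to no-cell wells (complete cell-killing) and DMSO (no toxicity), and curves were fitted and classified.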
TGFb CAGA inh: confirmation of TGF-b signaling inhibitors in HepG2 reporter cells. shares compounds with TGFb inhibitor. HepG2 CAGA-GFP TGF-b reporter, GFP fluorescence, 18 h; cells stimulated with TGF-beta, 500 pg/mL. Potency, µM (doses to about 46.1 µM), for inactives: top-dose activity, negative = inhibition, usual class: inhibitors. actives 63% (n = 1,600). AID 720534; also: % is scaled to controls: 0 for no effect and ±100 for the full control effect; nearly all actives have a fitted effect of over 65% in size
HepG2 tox-2: toxic to HepG2 cells in TGF-b counterscreen; AID 720535; HepG2 CAGA-GFP viability, ATP luminescence, 18 h; cells stimulated with TGF-beta, 500 pg/mL; shares compounds with TGFb inhibitor; Potency, µM (doses to about 46.1 µM), for the others: at the highest dose activity, negative = cytotoxicity, actives largely listed as inhibitors; actives 27% (n = 1,600); also: % is scaled to controls: 0 for no effect and ±100 for the full control effect; nearly all actives have a fitted effect of over 70% in size
TGFb CCL64 inh: orthogonal confirmation of TGF-b inhibitors in CCL64 cells; CCL64 CAGA-GFP reporter, TGF-b stimulated, GFP fluorescence, 18 h; shares compounds with TGFb inhibitor; actives 41% (n = 1,600); AID 720536; Potency, µM (titrated, usually from 46.1 µM), for inactives: at the highest dose activity, negative = inhibition, most hits filed as inhibitors; also: nearly all actives have a fitted effect of over 65% in size
TGFb COP inh: validation of TGF-b inhibitors in HepG2 COP promoter reporter; HepG2 COP-GFP TGF-b reporter, GFP fluorescence, 18 h; cells stimulated by added recombinant TGF-beta; actives 3% (n = 1,600); shares compounds with TGFb inhibitor; Potency, µM (doses to about 46.1 µM), for the others: at the top dose activity, negative = inhibition, most hits filed as inhibitors; AID 720537; also: nearly all actives have a fitted effect of over 70% in size
The depositor's hits bear a star; i = inactive; ? = inconclusive; . = no result shown; [ ] = another dose, or the depositor's remark. Calls follow the shape of the dose curve; as a rule, active = well fitted curve in the direction sought with a large enough effect; inconclusive = small, poorly fitted or top-dose-only effect, or another doubt; inactive = no such curve, though single readings can be large; an effect the other way counts as inactive or inconclusive. Potency is read from the fitted curve at half-maximal effect.

SMILES	ATXN2 expr inh	HT1080NT lethal	HT1080 IDH1KD tx	S2 tox	TGFb inhibitor	HepG2 tox-1	TGFb CAGA inh	HepG2 tox-2	TGFb CCL64 inh	TGFb COP inh
Cc1ccc(C)c(NS(=O)(=O)c2cc(C(=O)NCCC3=CCCCC3)ccc2C)c1	?	?	?	?	20µM*	-15%	?	?	?	37%
COc1cc(Nc2ncc3c(n2)-c2ccc(Cl)cc2C(c2c(F)cccc2OC)=NC3)ccc1C(=O)O	1%	.	.	.	.	.	.	.	.	.
CCc1ccccc1Oc1nc(NCc2ccccc2)nc2ccsc12	-18%	?	?	i	11µM*	-26%	23µM*	?	16µM*	31%
CCOC(=O)N1CCN(C(=O)COc2cccc3c2CCN(Cc2cccc(C)c2)C3=O)CC1	-8%	1%	-17%	i	?	-7%	?	-25%	?	-8%
O=C1CCCN1CCCNc1nc(NCc2cccs2)nc2ccsc12	-28%	?	-6%	?	10µM*	-24%	6.5µM*	?	?	68%
COc1ccc(NCc2nc3ccccc3n2CCOc2ccc(C)cc2)cc1	?	18µM*	?	?	14µM*	-32%	13µM*	?	8.2µM*	40%
CN(CCOc1ccccc1)CC(O)COc1ccccc1 (configuration not stated)	-2%	-6%	-9%	i	3%	-6%	.	.	.	.
COc1ccc(NC(=O)[C@@H]2CC=C[C@@H]3CCN(Cc4ccc(Cl)c(Cl)c4)C(=O)[C@@H]32)cc1	-21%	-30%	?	?	13µM*	-23%	2.9µM*	-22%	29µM*	29%
Nc1ncc(Br)cc1S(=O)(=O)Nc1cc(C(F)(F)F)cc(C(F)(F)F)c1	0%	18µM*	3.7µM*	?	5.6µM*	-51%	6.5µM*	12µM*	?	35%
CC(C)CCNC(=O)[C@@H](c1ccccc1)N1Cc2ccccc2C1=O	13%	.	.	i	-28%	-11%	.	.	.	.
N#CC1=C(N)Oc2c(oc(CO)cc2=O)C1c1ccsc1 (configuration not stated)	-1%	0%	-6%	i	-2%	4%	.	.	.	.
Cc1ccc(Nc2nc(-c3c(C)nc4ccccn34)cs2)cc1	?	0.01µM*	?	?	10µM*	-35%	2.6µM*	?	1.3µM*	2%
Cc1ccc(-n2c(SCc3ccccc3C)nc3[nH]ncc3c2=O)cc1C	?	.	.	?	?	-106%	.	.	.	.
Cc1ccc(OCC(=O)Nc2ccc(C(=O)OCc3cc(=O)n4c(C)csc4n3)cc2)cc1	.	.	.	.	-3%	-16%	.	.	.	.
O=S(=O)(Nc1cc(Sc2ncn[nH]2)c(O)c2ccccc12)c1ccccc1	?	2.3µM*	4.6µM*	?	2.5µM*	3.5µM*	7.3µM*	?	5.8µM*	?
Cc1ccc(Nc2nc(NCc3cccs3)nc3ccsc23)c(C)c1	?	?	?	?	13µM*	-26%	6.5µM*	?	?	58%
O=C(Nc1ccc(Cl)cc1)Nc1nc(-c2ccccc2)cs1	-17%	15%	7%	?	?	-7%	.	.	.	.
CC1(C(=O)Nc2cccc3cccnc23)CCN1Cc1ccccc1OC(F)F (configuration not stated)	?	?	?	?	?	-39%	.	.	.	.
CN1CCN(S(=O)(=O)c2ccc(Sc3nc4ccccc4[nH]3)c3nsnc23)CC1	8%	13%	12%	i	10µM*	1%	-19%	6%	6%	9%
CC1CCCN(c2cc3c(cc2F)c(=O)c(S(=O)(=O)c2cccc(Cl)c2)cn3C)C1 (configuration not stated)	.	.	.	.	9%	6%	.	.	.	.
COc1cc(/C=C/C(=O)c2ccc3c(c2)OCCO3)cc(Br)c1OCC(=O)N(C)C	20µM*	4.6µM*	3.7µM*	28µM*	4µM*	-175%	3.7µM*	3.3µM*	21µM*	-29%
Cc1ccc(NC(=O)CSc2nn(-c3ccc(Cl)cc3)c(=S)s2)cc1S(=O)(=O)N(C)C	-33%	-5%	?	i	?	-16%	?	?	3%	12%
CCCS(=O)(=O)NCc1c(C)ncc2c1CCN(C(=O)c1ccc(Cl)cc1)C2	.	.	.	i	.	.	.	.	.	.
Nc1ncnc2c1ncn2CCOc1ccccc1	13%	-1%	0%	i	?	-25%	.	.	.	.
NC(=O)c1cccc(-c2cnc(N)c(C(=O)c3cccnc3)n2)c1	-39%	-19%	-25%	?	10µM*	-28%	4.6µM*	16µM*	-101%	33%
O=C(Nc1csc([N+](=O)[O-])c1)Nc1ccccc1Cl	?	?	?	?	13µM*	-57%	16µM*	?	?	48%
Cn1cc([N+](=O)[O-])c(C(=O)Nc2ccc3nc(-c4ccccc4)[nH]c3c2)n1	44%	?	?	i	7.9µM*	25%	6.5µM*	?	12%	23%
COc1ccc(CCNc2c3ccccc3nc3ccccc23)cc1OC	?	21µM*	?	?	16µM*	-49%	15µM*	21µM*	26µM*	-19%
COc1cc(OC)c(NC(=O)NC(C)c2c(-n3cccc3)sc(C)c2C)cc1Cl (configuration not stated)	.	.	.	.	.	-18%	.	.	.	.
